# PubChem BioAssay AID540333 (Southern Research Specialized Biocontainment Screening …, 2011)
# Out of some 10,000 compounds screened, about 320 (3.2%) were called active. Cut-off read from the data, not from the text of the source: active = CPE inhibition mostly above about 9.1% (no sharp cut-off); inactive = mostly below about 7.2%. What follows is part of a selection rich in actives, with near analogues and random picks from the rest.
# Assay: Dengue virus cytopathic effect inhibitors, cell-based, CPE readout, HTS (AID 540333)
# Conditions: Dengue virus CPE inhibition in host cells, at 20 µM; active compounds read high
row,Compound,CPE inhibition
1,Cc1ccc(NC(=S)NC(C)CCc2ccccc2)cc1C (configuration not stated),19.3% (active)
2,N#CC(C#N)=C1C=CC=CN1/C(=C\c1ccco1)C(=O)c1ccc(-c2ccccc2)cc1,inactive
3,N#Cc1ccsc1NC(=O)CN1CCN(c2ccccc2O)CC1,inactive
4,CC(=O)c1cc(-c2ccccc2)n(CC(=O)Nc2cccc(C)c2C)c1C,0.49% (inactive)
5,O=C(Nc1nc2ccc3ccccc3c2s1)c1ccc(N2CCCCC2)c([N+](=O)[O-])c1,13.2% (active)
6,CCOC(=O)c1ccc(-c2ccc(C3Nc4ccccc4C(=O)N3O)o2)cc1 (configuration not stated),0.8% (inactive)
7,CCc1nc(C#N)c(N2CCOCC2)o1,0.655% (inactive)
8,Cc1ccc(NC(=O)CSC2=NCCN2)cc1,0.905% (inactive)
9,CCCc1nc2c(c(=O)c3ccccc3n2C)c(=O)n1C1CCCCCC1,inactive
10,C[C@]12C(=O)N(c3ccc(C(F)(F)F)cc3)C(=O)N1[C@H]1c3ccccc3OC[C@@H]1[C@H]2c1ccccc1,11.2% (inactive)
11,CS/C(=N\S(=O)(=O)c1cccs1)Nc1cccc(Cl)c1C,inactive
12,Cc1cccc(NC(=S)N/N=C2/CCCCc3ccccc32)c1,11.6% (active)
13,COc1ccc(/C=C2/C(=O)N(Cc3ccccc3)N=C2C)cc1,inactive
14,CC(=O)Nc1ccc(OCC(=O)NCCc2ccc(Cl)cc2)cc1,inactive
15,CC(C)(C)c1ccc(C(=O)N2CCC(=O)N(C(CO)Cc3ccccc3)CC2)cc1 (configuration not stated),inactive
16,COc1cccc(C(=O)NC(=S)Nc2ccc(N(C)C)cc2)c1,inactive
17,O=C(/C=C/c1ccc(Br)cc1)NC(=S)Nc1ccc(S(=O)(=O)Nc2nccs2)cc1,inactive
18,CCOc1cc(C2Nc3ccccc3C(=O)N2c2ccccc2)c(Br)cc1OCC(=O)O (configuration not stated),inactive
19,O=C(CSc1nnc(CNC(=O)C23CC4CC(CC(C4)C2)C3)n1-c1ccccc1)Nc1ccccc1,1.45% (inactive)
20,O=[N+]([O-])c1cccc(N/N=C/c2cccc3ccccc23)c1,0.555% (inactive)
21,O=C(Nc1ccc(Cl)c(C(F)(F)F)c1)C(=O)N1CCCCC1,1.26% (inactive)
22,CCOc1cccc(C2NC(=S)NC(C)=C2C(=O)Nc2ccccc2)c1 (configuration not stated),0.13% (inactive)
23,Cc1ccc(S(=O)(=O)NCCC(=O)Nc2ccc(C)c(Cl)c2)cc1C,12.8% (active)

row,Compound,CPE inhibition
1,CC(NC(=O)COC(=O)[C@@H]1CCCN1S(=O)(=O)c1ccccc1F)C12CC3CC(CC(C3)C1)C2 (some centres not stated),inactive
2,COc1cc(OC)c(C(=O)OC(C)C(=O)Nc2cccc(C(F)(F)F)c2)cc1OC (configuration not stated),inactive
3,CCN(Cc1ccccc1)C(=O)C1CCN(CC2CC=CCC2)CC1 (configuration not stated),inactive
4,S=C1NCCOCCNC(=S)NCCOCCOCCOCCN1,inactive
5,O=C(O)c1ccc(NC(CSCc2ccccc2F)C(=O)O)c([N+](=O)[O-])c1 (configuration not stated),inactive
6,Cc1ccc(C(=O)Nc2nnc(SCC(=O)N3CCCc4ccccc43)s2)cc1,0.06% (inactive)
7,CC(=O)Nc1ccc(Nc2nc(C)c([N+](=O)[O-])c(Nc3ccc(NC(C)=O)cc3)n2)cc1,inactive
8,COc1cccc(-c2c(-c3cc(OC)cc(OC)c3)n(C)c3ccc(Br)cc23)c1,1.34% (inactive)
9,O=C(O)CCCCCN1C(=O)/C(=C\c2ccncc2)SC1=S,14.8% (active)
10,CCOc1cc(/C=C/c2cc(C(=O)O)c3ccccc3n2)ccc1O,0.055% (inactive)
11,CN(C)c1ccc(/C=C2\SC(=O)N(CC(O)Cn3c4ccccc4c4ccccc43)C2=O)cc1 (configuration not stated),2.39% (inactive)
12,C/C(=N\NC(=O)COc1ccc(C(C)(C)C)cc1)c1ccc(-n2ccnc2)cc1,10.2% (active)
13,COc1cccc(NC(=S)NCCN2CCOCC2)c1,inactive
14,Cc1ccc(NC(=O)C(OC(=O)c2ccc(NC(N)=O)cc2)c2ccccc2)cc1Cl (configuration not stated),15.2% (active)
15,O=C(OC(c1ccccc1)c1nccc2ccccc12)c1cc([N+](=O)[O-])cc([N+](=O)[O-])c1 (configuration not stated),0.39% (inactive)
16,COC(=O)Cn1c(C(=O)N2CCCC2)cc2c1C[C@H]1CN(C(=O)c3ccccc3)[C@@](Cc3ccc(F)cc3)(C(=O)OC)[C@@H]21,0.235% (inactive)
17,Cc1ccc(Cl)cc1NC(=O)c1ccc(NC(=O)CCC(=O)O)cc1,0.84% (inactive)
18,COc1ccccc1OCCOCCOc1ccccc1Cl,inactive
19,S=C(Nc1ccccc1Oc1ccccc1)Nc1cccc(Cl)c1Cl,12.8% (active)
20,C=CC[C@]12CCc3sccc3C1N(c1ccc(C(=O)OCC)cc1)C2=O (some centres not stated),19.9% (active)
21,CCCOC(=O)c1ccc(NC(=O)C(CC)CC)cc1,inactive
22,CCNC(=O)c1cc(Cl)ccc1OC,0.845% (inactive)
23,Cc1ccnc(NC(=S)NC(=O)c2ccco2)c1,0.58% (inactive)

row,Compound,CPE inhibition
1,Oc1c(C=C2N=c3ccccc3=N2)sc(=S)n1-c1ccccc1,1.34% (inactive)
2,O=C(O)c1cccc(-c2nc3ccccc3[nH]2)c1,0.345% (inactive)
3,Cn1c2ccccc2c(=O)c2c(=O)n(C3CCCCCC3)c(C3CCCCC3)nc21,inactive
4,Cc1ccc2nc(-c3cccc(NS(C)(=O)=O)c3)cc(-c3ccccc3)c2c1,24.6% (active)
5,Cc1c(Cl)cccc1Nc1nc(N)nc(CSc2nc3ccccc3s2)n1,10.3% (active)
6,CCOC(=O)C(C)(C)N(Cc1ccccc1C)S(=O)(=O)c1ccc(Cl)c([N+](=O)[O-])c1,7.12% (inactive)
7,CN(C)c1ccc(/C=N/NC(=S)NCc2ccco2)cc1,0.335% (inactive)
8,O=C1NC(c2ccc(-c3ccccc3[N+](=O)[O-])o2)C(C(=O)c2ccc(F)cc2)C(O)(C(F)(F)F)N1 (configuration not stated),23.4% (active)
9,COc1ccc(C(=O)NCC(=O)OCC(=O)N2CCN(S(=O)(=O)c3ccccc3)CC2)cc1,inactive
10,CCCCCC(=O)Nc1ccccc1N1CCOCC1,0.445% (inactive)
11,CCn1cc([N+](=O)[O-])nc1C,0.275% (inactive)
12,COc1ccc([C@@H]2[C@@H]3C(=O)N(C(C)(C)C)C(=O)[C@@H]3[C@]3(C)C(=O)N(c4cccc(Cl)c4)C(=O)N23)cc1,0.865% (inactive)
13,Cc1sc(NC(=O)c2ccccc2)c(C(c2ccc(Cl)cc2)N2CCN(CCO)CC2)c1C (configuration not stated),inactive
14,O=C(Nc1ccc(N2C(=O)c3cccc4cccc(c34)C2=O)cc1)c1ccc(N2CCCCC2)c([N+](=O)[O-])c1,2.95% (inactive)
15,O=C1CC(c2ccccc2)Sc2nc(-c3ccccc3)c(-c3ccccc3)n21 (configuration not stated),inactive
16,COC(=O)c1c(NC(=O)C2C3C=CC(CC3)C2C(=O)O)sc(C)c1C (configuration not stated),inactive
17,O=C(Nc1ccc(Cl)c([N+](=O)[O-])c1)c1ccncc1,0.365% (inactive)
18,CC(C)CN(C(=O)CSc1nn(-c2ccc(Cl)cc2)c(=S)s1)C1CCS(=O)(=O)C1 (configuration not stated),2.1% (inactive)
19,CC(O)c1nc2ccccc2n1Cc1ccc([N+](=O)[O-])cc1 (configuration not stated),inactive
20,Cc1ccc(CCc2nnc(SCC(=O)Nc3ccccc3Cl)n2-c2ccccc2)o1,0.905% (inactive)
21,COc1cccc(NC(=S)NNC(=O)Cn2nc(C(F)(F)F)cc2C)c1,inactive
22,CC(C)CC1Nc2ncnc(N3CCN(c4ccccn4)CC3)c2N(Cc2ccccc2)C1=O (configuration not stated),1.43% (inactive)
23,Cc1ccc(-n2c(SCC(=O)N3CC(=O)Nc4ccccc43)nc3ccccc3c2=O)cc1,2.37% (inactive)

row,Compound,CPE inhibition
1,COc1ccc2c(C)cc(Sc3nnnn3-c3ccccc3)nc2c1,3.01% (inactive)
2,N#C/C(=C\c1cccn1-c1ccccc1)C(=O)NC1CCCCC1,2.54% (inactive)
3,Fc1cccc2sc(Nc3nc4ccccc4s3)nc12,0.65% (inactive)
4,CCCCCCCCNC(=O)/C(C#N)=C/c1ccc(SC)cc1,0.185% (inactive)
5,CC(C)C(=O)NC(=S)Nc1ccc(S(=O)(=O)N2CCCC2)cc1,inactive
6,CC1CCc2c(C(=O)OCC(=O)Nc3cccc(S(=O)(=O)N4CCCCCC4)c3)csc2C1 (configuration not stated),11.4% (active)
7,CC(=O)N1CCN(CC(=O)Nc2ccccc2Sc2ccccc2)CC1,0.615% (inactive)
8,c1ccc(-c2c3ccccc3nc3[nH]c4ccccc4c23)cc1,23.8% (active)
9,CCCCCCSc1ccc([C@@H]2[C@@H]3C(=O)N(CC)C(=O)[C@@H]3[C@]3(C(=O)OC)CCCCN23)cc1,16.4% (active)
10,O=C1C=C(c2ccccc2)C[C@@H](c2ccc3c(c2)OCO3)C1,0.36% (inactive)
11,CC(=O)N1N=C(c2ccc(Br)cc2)CC1c1cn(C)c2ccccc12 (configuration not stated),16% (active)
12,COc1cccc(NC(=O)CCC(=O)Nc2cccc(OC)c2)c1,0.18% (inactive)
13,O=C(CSc1nnc(CNC(=O)C23CC4CC(CC(C4)C2)C3)n1-c1ccc(F)cc1)Nc1ccc(F)cc1,3.73% (inactive)
14,Cc1cccc(N2C(=O)C(Cc3ccccc3)NC2=S)c1 (configuration not stated),inactive
15,CCN(Cc1ccccc1)C(=O)C1CCN(C/C(C)=C/c2ccccc2)CC1,inactive
16,CCOC(=O)c1c(NC(=O)COC(=O)c2ccccn2)sc2c1CCC2,inactive
17,COc1ccc(/C=C/C(=O)c2cc(F)ccc2OC(=O)c2ccccc2C)cc1OC,inactive
18,CCCCCCn1nc(C(=O)Nc2nc3c(s2)CCCC3)c2ccccc2c1=O,29% (active)
19,Cc1nn(C)c(C(=O)NCc2ccc(Cl)cc2)c1Cl,0.24% (inactive)
20,COc1cccc(/C=C(/C(=O)OCC(=O)NC2CCCC(C)C2C)c2ccccc2)c1 (configuration not stated),28.3% (active)
21,CC1=CN2C(=N)/C(=C/c3ccc(Sc4ccc(C)cc4)o3)C(=O)N=C2S1,9.52% (inactive)
22,O=C(C[n+]1cc(-c2ccc(Cl)c(Cl)c2)n2c1CCC2)N1c2ccccc2Sc2ccccc21,15.1% (active)
23,Cc1ccccc1OCC(=O)N/N=C1\SCC(=O)N1Cc1ccccc1,inactive
